PubChem BioAssay AID1159580 (chemical genetic matrix, 2015)
About 2,000 (36%) of roughly 5,500 compounds were called active. Inconclusive results (about 18%) are left out. Cut-off read from the data, not from the text of the source: active = normalized growth mostly below about 0.91 (no sharp cut-off); inconclusive = no clear call, values can overlap the other calls; inactive = mostly above about 0.92. Some of the results follow.

Test: chemical genetic growth profiling, strain panel (AID 1159580);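 note: tested at 20 µM; growth read once vehicle control cultures reached saturation at 30 °C; 1 = growth at the plate median or of vehicle wells; lower values mean less growth of the strain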
Details: growth OD

Measured: normalized growth

OC(CCN1CCCCC1)(c1ccccc1)c1ccccc1
inactive: S. cerevisiae deletion strains, locus YJR075W, strain HOC1, active compounds read low 1 | S. cerevisiae deletion strains, locus YKL009W, strain mrt4, active compounds read low 1.03 | S. cerevisiae deletion strains, locus YKL068W, active compounds read low 1.01 | S. cerevisiae deletion strains, locus YKL085W, strain MDH1 (second series), active compounds read low 1.07 | S. cerevisiae deletion strains, locus YKL085W, strain MDH1, active compounds read low 1.07 | S. cerevisiae deletion strains, locus YKL160W, strain elf1, active compounds read low 1.03 | S. cerevisiae deletion strains, locus YKL190W, strain CNB1, active compounds read low 1.01 | S. cerevisiae deletion strains, locus YKR001C, strain vps1, active compounds read low 1.01 | S. cerevisiae deletion strains, locus YKR026C, strain gcn3, active compounds read low 0.993 | S. cerevisiae deletion strains, locus YKR091W, strain srl3, active compounds read low 0.993 | S. cerevisiae deletion strains, locus YLL001W, strain dnm1, active compounds read low 1.01 | S. cerevisiae deletion strains, locus YLL026W, active compounds read low 0.983 | S. cerevisiae deletion strains, locus YLL041C, strain sdh2, active compounds read low 0.994 | S. cerevisiae deletion strains, locus YLR027C, strain aat2, active compounds read low 1 | S. cerevisiae deletion strains, locus YLR039C, strain RIC1, active compounds read low 1.08 | S. cerevisiae deletion strains, locus YLR058C, strain SHM2, active compounds read low 1.01 | S. cerevisiae deletion strains, locus YLR102C, strain apc9, active compounds read low 1.01 | S. cerevisiae deletion strains, locus YLR113W, strain HOG1, active compounds read low 1.05 | S. cerevisiae deletion strains, locus YLR221C, strain rsa3, active compounds read low 0.966 | S. cerevisiae deletion strains, locus YLR258W, strain gsy2, active compounds read low 0.965 | S. cerevisiae deletion strains, locus YLR262C, strain YPT6 (second series), active compounds read low 1.02 | S. cerevisiae deletion strains, locus YLR262C, strain YPT6, active compounds read low 1.1 | S. cerevisiae deletion strains, locus YLR268W, strain sec22, active compounds read low 1.02 | S. cerevisiae deletion strains, locus YLR320W, strain mms22, active compounds read low 0.999 | S. cerevisiae deletion strains, locus YLR330W, strain CHS5, active compounds read low 1.01 | S. cerevisiae deletion strains, locus YLR342W, strain FKS1 (second series), active compounds read low 1.02 | S. cerevisiae deletion strains, locus YLR342W, strain FKS1, active compounds read low 0.993 | S. cerevisiae deletion strains, locus YLR357W, strain rsc2, active compounds read low 0.997 | S. cerevisiae deletion strains, locus YLR370C, strain arc18, active compounds read low 0.974 | S. cerevisiae deletion strains, locus YLR371W, strain rom2, active compounds read low 1.01 | S. cerevisiae deletion strains, locus YLR384C, strain iki3, active compounds read low 0.983 | S. cerevisiae deletion strains, locus YLR418C, strain cdc73, active compounds read low 1.01 | S. cerevisiae deletion strains, locus YML016C, strain PPZ1, active compounds read low 1 | S. cerevisiae deletion strains, locus YML032C, strain rad52, active compounds read low 1.01 | S. cerevisiae deletion strains, locus YML120C, strain ndi1, active compounds read low 0.978 | S. cerevisiae deletion strains, locus YML124C, strain tub3, active compounds read low 1 | S. cerevisiae deletion strains, locus YMR058W, strain fet3, active compounds read low 0.996 | S. cerevisiae deletion strains, locus YMR078C, strain ctf18, active compounds read low 1.01 | S. cerevisiae deletion strains, locus YMR125W, strain sto1, active compounds read low 1.01 | S. cerevisiae deletion strains, locus YMR129W, active compounds read low 0.99 | S. cerevisiae deletion strains, locus YMR205C, strain PFK2, active compounds read low 1.01 | S. cerevisiae deletion strains, locus YMR223W, strain ubp8, active compounds read low 1.01 | S. cerevisiae deletion strains, locus YMR231W, strain pep5, active compounds read low 0.995 | S. cerevisiae deletion strains, locus YMR307W, strain GAS1, active compounds read low 1.08 | S. cerevisiae deletion strains, locus YNL067W, strain RPL9B, active compounds read low 1.02 | S. cerevisiae deletion strains, locus YNL071W, strain lat1, active compounds read low 0.993 | S. cerevisiae deletion strains, locus YNL153C, strain GIM3, active compounds read low 0.998 | S. cerevisiae deletion strains, locus YNL183C, strain NPR1, active compounds read low 0.971 | S. cerevisiae deletion strains, locus YNL209W, strain ssb2, active compounds read low 0.987 | S. cerevisiae deletion strains, locus YNL233W, strain BNI4, active compounds read low 1.01 | S. cerevisiae deletion strains, locus YNL248C, strain rpa49, active compounds read low 1.06 | S. cerevisiae deletion strains, locus YNL250W, strain rad50, active compounds read low 1 | S. cerevisiae deletion strains, locus YNL271C, strain bni1, active compounds read low 1.02 | S. cerevisiae deletion strains, locus YNL298W, strain CLA4, active compounds read low 1.02 | S. cerevisiae deletion strains, locus YNL307C, strain MCK1, active compounds read low 1.02 | S. cerevisiae deletion strains, locus YNL322C, strain KRE1 (second series), active compounds read low 0.987 | S. cerevisiae deletion strains, locus YNL322C, strain KRE1, active compounds read low 1.01 | S. cerevisiae deletion strains, locus YNR049C, strain mso1, active compounds read low 0.997 | S. cerevisiae deletion strains, locus YNR052C, strain pop2, active compounds read low 1.02 | S. cerevisiae deletion strains, locus YOL006C, strain TOP1, active compounds read low 0.958 | S. cerevisiae deletion strains, locus YOL012C, strain htz1 0.814 | S. cerevisiae deletion strains, locus YOL147C, strain pex11, active compounds read low 1 | S. cerevisiae deletion strains, locus YOR001W, strain rrp6, active compounds read low 0.992 | S. cerevisiae deletion strains, locus YOR061W, strain CKA2, active compounds read low 1 | S. cerevisiae deletion strains, locus YOR069W, strain VPS5, active compounds read low 1 | S. cerevisiae deletion strains, locus YOR070C, strain gyp1, active compounds read low 0.989 | S. cerevisiae deletion strains, locus YOR080W, strain dia2, active compounds read low 0.984 | S. cerevisiae deletion strains, locus YOR083W, strain WHI5, active compounds read low 1.03 | S. cerevisiae deletion strains, locus YOR106W, strain vam3, active compounds read low 1.01 | S. cerevisiae deletion strains, locus YOR136W, strain idh2, active compounds read low 1.01 | S. cerevisiae deletion strains, locus YOR144C, strain elg1, active compounds read low 1 | S. cerevisiae deletion strains, locus YOR184W, strain ser1, active compounds read low 1.02 | S. cerevisiae deletion strains, locus YOR231W, strain MKK1, active compounds read low 1.07 | S. cerevisiae deletion strains, locus YOR265W, strain rbl2, active compounds read low 0.989 | S. cerevisiae deletion strains, locus YOR270C, strain vph1, active compounds read low 0.955 | S. cerevisiae deletion strains, locus YOR290C, strain snf2, active compounds read low 1 | S. cerevisiae deletion strains, locus YOR316C, strain cot1, active compounds read low 1.02 | S. cerevisiae deletion strains, locus YPL051W, strain arl3, active compounds read low 1.06 | S. cerevisiae deletion strains, locus YPL055C, strain LGE1, active compounds read low 1.02 | S. cerevisiae deletion strains, locus YPL078C, strain atp4, active compounds read low 1.03 | S. cerevisiae deletion strains, locus YPL106C, strain sse1, active compounds read low 0.966 | S. cerevisiae deletion strains, locus YPL240C, strain hsp82, active compounds read low 0.984 | S. cerevisiae deletion strains, locus YPL241C, strain CIN2, active compounds read low 1 | S. cerevisiae deletion strains, locus YPL256C, strain CLN2, active compounds read low 1.04 | S. cerevisiae deletion strains, locus YPR119W, strain clb2, active compounds read low 1.01 | S. cerevisiae deletion strains, locus YPR141C, strain kar3, active compounds read low 1.01 | S. cerevisiae deletion strains, locus YPR163C, strain tif3, active compounds read low 1.02 | S. cerevisiae deletion strains, locus YPR167C, strain met16, active compounds read low 1.02 | S. cerevisiae deletion strains, strain wtn01, active compounds read low 1.01 | S. cerevisiae strains, strain wild type, active compounds read low 1.01
